The campaign covered roughly 3,200 compounds. About 300 (9.4%) showed activity. Shown is part of a subset that was picked to be rich in actives.
System: A673/TR/shEF
Assay: cell viability (LOESS-normalised, relative to median of negative controls) (log2 ratio); higher = more viable cells (less compound effect), active = hit call of the paper (over 3 MAD below the median)
Details: treatment time: 72 h
How it was run: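 A673/TR/shEF Ewing sarcoma cells (1,500 per well, 384-well plates) were grown with or without doxycycline to induce EWS-FLI1 shRNA knockdown, starting 24 h before compounds. Library compounds at two or more concentrations, with DMSO controls, were added for three days. Cell viability was read by CellTiter-Glo luminescence on an Envision reader, then LOESS-corrected per plate, divided by the median of negative controls and log2-transformed. Hits were wells at least three median absolute deviations from the median of all screened wells.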

[1] = 0.25 µM, library screen: screen2, EWS-FLI1 expression: high (no doxycycline)
[2] = 0.25 µM, library screen: screen2, EWS-FLI1 expression: low (doxycycline-induced shRNA knockdown)
[3] = 2.5 µM, library screen: screen2, EWS-FLI1 expression: high (no doxycycline)
[4] = 2.5 µM, library screen: screen2, EWS-FLI1 expression: low (doxycycline-induced shRNA knockdown)
[5] = 0.25 µM, library screen: screen1, EWS-FLI1 expression: high (no doxycycline)
[6] = 0.25 µM, library screen: screen1, EWS-FLI1 expression: low (doxycycline-induced shRNA knockdown)
[7] = 2.5 µM, library screen: screen1, EWS-FLI1 expression: high (no doxycycline)
[8] = 2.5 µM, library screen: screen1, EWS-FLI1 expression: low (doxycycline-induced shRNA knockdown)

NC(Cc1cc(O)c(O)cc1O)C(=O)O (stereo not drawn)
cell viability (log2) [1]: 0.0775 (inactive) | cell viability (log2) [2]: 0.133 (inactive) | cell viability (log2) [3]: 0.0832 (inactive) | cell viability (log2) [4]: 0.2 (inactive)

CC(=O)c1c(O)c(C)c(O)c(Cc2c(O)c3c(c(C(=O)/C=C/c4ccccc4)c2O)OC(C)(C)C=C3)c1O
cell viability (log2) (0.025 µM, library screen: screen1, EWS-FLI1 expression: high (no doxycycline)): 0.0285 (inactive) | cell viability (log2) (0.025 µM, library screen: screen1, EWS-FLI1 expression: low (doxycycline-induced shRNA knockdown)): 0.0263 (inactive) | cell viability (log2) [5]: 0.0889 (inactive) | cell viability (log2) [6]: 0.0306 (inactive) | cell viability (log2) [1]: 0.209 (inactive) | cell viability (log2) [2]: 0.109 (inactive) | cell viability (log2) [7]: 0.055 (inactive) | cell viability (log2) [8]: -0.0112 (inactive) | cell viability (log2) [3]: 0.118 (inactive) | cell viability (log2) [4]: 0.156 (inactive) | cell viability (log2) (25 µM, library screen: screen1, EWS-FLI1 expression: high (no doxycycline)): -0.306 (active) | cell viability (log2) (25 µM, library screen: screen1, EWS-FLI1 expression: low (doxycycline-induced shRNA knockdown)): -0.0436 (inactive)

CC(N)Cc1c[nH]c2ccc(O)cc12 (stereo not drawn)
cell viability (log2) [1]: 0.112 (inactive) | cell viability (log2) [2]: 0.067 (inactive) | cell viability (log2) [3]: 0.123 (inactive) | cell viability (log2) [4]: 0.0164 (inactive)

COc1ccc(C(c2ccc(OC)cc2)C(Cl)(Cl)Cl)cc1
cell viability (log2) [5]: 0.0772 (inactive) | cell viability (log2) [6]: 0.0568 (inactive) | cell viability (log2) [7]: 0.0994 (inactive) | cell viability (log2) [8]: 0.0877 (inactive)

ClC1=C(Cl)[C@]2(Cl)[C@H]3[C@H]([C@@H]4C=C[C@H]3C4)[C@@]1(Cl)C2(Cl)Cl
cell viability (log2) [5]: 0.211 (inactive) | cell viability (log2) [6]: 0.0643 (inactive) | cell viability (log2) [7]: 0.0733 (inactive) | cell viability (log2) [8]: 0.136 (inactive)

CCN(CC)C(=O)N[C@@H]1C[C@@H]2c3cccc4[nH]cc(c34)C[C@H]2N(C)C1
cell viability (log2) [1]: 0.108 (inactive) | cell viability (log2) [2]: 0.0251 (inactive) | cell viability (log2) [3]: 0.215 (inactive) | cell viability (log2) [4]: -0.0279 (inactive)

CCCCSP(=O)(SCCCC)SCCCC
cell viability (log2) [5]: -0.12 (active) | cell viability (log2) [6]: 0.121 (inactive) | cell viability (log2) [7]: 0.0791 (inactive) | cell viability (log2) [8]: 0.0846 (inactive)

CCCSP(=O)(OCC)SCCC
cell viability (log2) [5]: 0.112 (inactive) | cell viability (log2) [6]: 0.104 (inactive) | cell viability (log2) [7]: 0.0625 (inactive) | cell viability (log2) [8]: 0.0939 (inactive)

CC1=C[C@@H]2c3cccc4[nH]cc(c34)C[C@H]2N(C)C1
cell viability (log2) [1]: 0.126 (inactive) | cell viability (log2) [2]: 0.0939 (inactive) | cell viability (log2) [3]: 0.18 (inactive) | cell viability (log2) [4]: 0.0817 (inactive)

CCOP(=S)(OCC)SCSCC
cell viability (log2) [5]: 0.102 (inactive) | cell viability (log2) [6]: -0.0178 (inactive) | cell viability (log2) [7]: 0.0726 (inactive) | cell viability (log2) [8]: 0.115 (inactive)

NC1CC1c1ccccc1 (stereo not drawn)
cell viability (log2) [5]: 0.107 (inactive) | cell viability (log2) [6]: 0.128 (inactive) | cell viability (log2) [7]: 0.188 (inactive) | cell viability (log2) [8]: 0.0868 (inactive)

COc1ccc2c3c1O[C@H]1[C@@H](O)CCC4[C@@H](C2)N(C)CC[C@@]341 (stereo partly drawn)
cell viability (log2) [5]: 0.0725 (inactive) | cell viability (log2) [6]: 0.0483 (inactive) | cell viability (log2) [7]: 0.0123 (inactive) | cell viability (log2) [8]: 0.128 (inactive)

C=CCN1CCC2(C)c3cc(O)ccc3CC1C2C (stereo not drawn)
cell viability (log2) [1]: 0.143 (inactive) | cell viability (log2) [2]: 0.072 (inactive) | cell viability (log2) [3]: 0.0589 (inactive) | cell viability (log2) [4]: 0.0707 (inactive)

N#Cc1c(Cl)c(Cl)c(Cl)c(C#N)c1Cl
cell viability (log2) [5]: -0.0732 (inactive) | cell viability (log2) [6]: 0.00425 (inactive) | cell viability (log2) [7]: -0.219 (active) | cell viability (log2) [8]: 0.063 (inactive)

N#Cc1c(Cl)cccc1Cl
cell viability (log2) [5]: 0.126 (inactive) | cell viability (log2) [6]: 0.0183 (inactive) | cell viability (log2) [7]: 0.084 (inactive) | cell viability (log2) [8]: 0.0798 (inactive)

From the supplement of paper PMC6089552
